In PubChem BioAssay:
Calls of active or inactive are those of the source.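 Rule for the calls, unless noted: active = viability at or below 10% of carrier control in both of two separate runs; inconclusive = viability at or below 10% in only one of the two runs; inactive = the rest.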

Legend:
[1] = Her2 expression decrease, cell viability multiplex – SKBR3 breast tumor cells, AlphaScreen, ATP viability, primary screen (AID 461;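 active = Her2 level under about 52% in both replicate screens, with viability over 70% of control, limit read from the data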;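 for Her2 level: lower value means less Her2 protein in the cells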;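 for viability: percent of carrier control wells set as 100% viability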); details: SKBR3 Her2 protein level, 18-24 h, measured here: SKBR3 viability, ATP luminescence, at 10 µM
[2] = target: Receptor tyrosine-protein kinase erbB-2 (Homo sapiens) (UniProt P04626); assay: as above; details: 18-24 h, at 10 µM, stronger effect = lower value
Receptor tyrosine-protein kinase erbB-2 (Homo sapiens), sequence (P04626 whole entry, looked up): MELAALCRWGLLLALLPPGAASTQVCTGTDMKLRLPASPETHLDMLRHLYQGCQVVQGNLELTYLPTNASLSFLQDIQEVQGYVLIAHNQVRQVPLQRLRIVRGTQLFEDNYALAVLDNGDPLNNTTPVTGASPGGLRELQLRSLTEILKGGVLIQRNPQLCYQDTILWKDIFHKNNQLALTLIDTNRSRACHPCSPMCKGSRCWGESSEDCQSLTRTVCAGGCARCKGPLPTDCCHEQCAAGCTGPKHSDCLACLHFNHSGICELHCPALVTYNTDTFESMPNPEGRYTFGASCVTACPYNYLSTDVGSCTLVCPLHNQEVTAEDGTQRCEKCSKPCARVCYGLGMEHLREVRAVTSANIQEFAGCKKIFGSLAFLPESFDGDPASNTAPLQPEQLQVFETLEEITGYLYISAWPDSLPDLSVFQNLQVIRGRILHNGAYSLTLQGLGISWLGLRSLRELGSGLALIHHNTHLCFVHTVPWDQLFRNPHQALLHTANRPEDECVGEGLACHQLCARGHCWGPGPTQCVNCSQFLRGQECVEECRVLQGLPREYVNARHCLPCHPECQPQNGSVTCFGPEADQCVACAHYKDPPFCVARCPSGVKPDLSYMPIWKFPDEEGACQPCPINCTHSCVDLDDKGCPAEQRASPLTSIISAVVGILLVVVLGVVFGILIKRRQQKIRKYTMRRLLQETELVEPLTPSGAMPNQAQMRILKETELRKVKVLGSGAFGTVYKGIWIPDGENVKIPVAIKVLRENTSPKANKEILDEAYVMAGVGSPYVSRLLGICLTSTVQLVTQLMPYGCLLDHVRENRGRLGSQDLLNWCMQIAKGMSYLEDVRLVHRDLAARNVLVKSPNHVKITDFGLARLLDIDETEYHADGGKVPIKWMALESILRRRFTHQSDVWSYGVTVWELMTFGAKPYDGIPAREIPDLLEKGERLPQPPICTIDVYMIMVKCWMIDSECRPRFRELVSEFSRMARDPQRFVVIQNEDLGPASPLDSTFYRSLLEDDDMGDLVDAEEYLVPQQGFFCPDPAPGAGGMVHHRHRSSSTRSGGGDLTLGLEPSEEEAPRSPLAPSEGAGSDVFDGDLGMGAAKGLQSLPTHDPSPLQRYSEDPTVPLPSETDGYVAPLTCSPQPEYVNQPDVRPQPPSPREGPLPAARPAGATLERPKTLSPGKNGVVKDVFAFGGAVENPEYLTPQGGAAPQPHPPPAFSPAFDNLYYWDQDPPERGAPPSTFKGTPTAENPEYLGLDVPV

[3] = reduced viability of SK-BR-3 breast cancer cells – cell-based, 24 h, human, pilot screen (AID 572); details: SK-BR-3 viability, CellTiter-Glo luminescence, at 10 µM, stronger effect = lower value;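 note: compound exposure lasted between 18 and 24 h rather than exactly 24 h; 100% = carrier-treated control wells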
[4] = HUVEC growth inhibition – cell-based, human, primary screen (AID 575;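 active = viability at or below 30% in both replicate assays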;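 note: 100% = median of untreated cell wells with 0.1% DMSO on each plate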); details: HUVEC proliferation, CellTiter-Glo luminescence, 72 h; at 10 µM; stronger effect = lower value
[5] = H69AR cell proliferation blockers – human, duplicate replicates, primary screen (AID 580;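 active = viability at or under a set limit in both replicates, limit being median viability minus 3 SD, cut at about 48% in these data, passing the limit was not always enough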;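 note: 100% = mean luminescence of untreated wells and 0% = no signal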); details: H69AR lung tumor cells viability, ATP luminescence, 72 h; at 10 µM; stronger effect = lower value
[6] = MRP1 drug-resistance reversers in H69AR cells – cell-based, doxorubicin co-treatment, pilot screen (AID 601;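 active = viability loss from added drug above about 55%, and viability with drug at most 40%, in both replicates, limit read from the data, passing the limit was not always enough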); details: CellTiter-Glo, 72 h, at 10 µM; for differential viability (reversal): stronger effect = higher value
[7] = H69AR cells + 2 uM doxorubicin, measured here: viability with 2 uM doxorubicin, stronger effect = lower value
[8] = H69AR cells, compound alone cytotoxicity

Compound	viability [1] [%]	Her2 level [2]	viability [3]	viability [4]	viability [5]	differential viability (reversal) ([6]; H69AR cells + 2 uM doxorubicin)	viability [6, 7] [%]	viability [6, 8] [%]
CCCC(=O)Nc1ccc(OCC(O)CNC(C)C)c(C(C)=O)c1 (centres undefined)	100	121% (inactive)	100% (inactive)	115% (inactive)	101% (inactive)	-0.95% (inactive)	102	101
CN(C)[C@@H]1C(=O)C(C(N)=O)=C(O)[C@@]2(O)C(=O)C3=C(O)c4c(O)ccc(Cl)c4[C@@H](O)[C@H]3C[C@@H]12	140	108% (inactive)	140% (inactive)	101% (inactive)	84.2% (inactive)	0.66% (inactive)	83.6	84.2
COc1ccc(-c2coc3cc(O)cc(O)c3c2=O)cc1	118	99% (inactive)	118% (inactive)	84.2% (inactive)	68.8% (inactive)	-27% (inactive)	95.8	68.8
CO[C@@]1(NC(=O)CSCC#N)C(=O)N2C(C(=O)O)=C(CSc3nnnn3C)CS[C@@H]21	110	136% (inactive)	110% (inactive)	97% (inactive)	95% (inactive)	-5.77% (inactive)	101	95
CCCC(=O)O[C@]1(C(=O)CCl)[C@@H](C)C[C@H]2[C@@H]3CCC4=CC(=O)C=C[C@]4(C)[C@@]3(F)C(=O)C[C@@]21C	88.5	122% (inactive)	88.5% (inactive)	81.2% (inactive)	87.8% (inactive)	6.43% (inactive)	81.4	87.8
OC(CCN1CCCCC1)(c1ccccc1)C1CCCCC1 (centres undefined)	69.5	99.5% (inactive)	69.5% (inactive)	84.9% (inactive)	92.2% (inactive)	-0.69% (inactive)	92.9	92.2
CCN1CCN(c2cc3c(cc2F)c(=O)c(C(=O)O)cn3C2CC2)CC1	103	98.5% (inactive)	103% (inactive)	98.3% (inactive)	92% (inactive)	3.18% (inactive)	88.8	92
O=C1N[C@@H](Cc2cnc[nH]2)C(=O)N2CCC[C@@H]12	113	97% (inactive)	113% (inactive)	94.9% (inactive)	87.1% (inactive)	-2.25% (inactive)	89.3	87.1
C[C@]12CCC(=O)C=C1CC[C@@H]1[C@@H]2C(=O)C[C@@]2(C)[C@H]1CC[C@]2(O)C(=O)CO	82.5	110% (inactive)	82.5% (inactive)	98% (inactive)	101% (inactive)	12.6% (inactive)	88.8	101
Cc1ncc([N+](=O)[O-])n1CCO	99.5	108% (inactive)	99.5% (inactive)	103% (inactive)	105% (inactive)	8.66% (inactive)	96.7	105
Cc1nnc(SCC2=C(C(=O)O)N3C(=O)[C@@H](NC(=O)Cn4cnnn4)[C@H]3SC2)s1	88.5	99.5% (inactive)	88.5% (inactive)	105% (inactive)	101% (inactive)	1.93% (inactive)	98.7	101
CN1CCCN=C1COC(=O)C(O)(c1ccccc1)C1CCCCC1 (centres undefined)	95	79.5% (inactive)	95% (inactive)	95% (inactive)	91.6% (inactive)	3.15% (inactive)	88.4	91.6
CCC1(c2ccccc2)C(=O)NCNC1=O	96.5	102% (inactive)	96.5% (inactive)	116% (inactive)	102% (inactive)	16.5% (inactive)	85.7	102
C[C@H]1C[C@@H]2[C@H]([C@@H](O)C[C@@]3(C)[C@H]2CC[C@]3(O)C(=O)CO)[C@@]2(C)C=CC(=O)C=C12	115	115% (inactive)	115% (inactive)	93.8% (inactive)	88.1% (inactive)	9.38% (inactive)	78.7	88.1
CC(=O)O[C@]1(C(C)=O)CC[C@H]2[C@@H]3C=C(C)C4=CC(=O)CC[C@]4(C)[C@H]3CC[C@@]21C	97	88% (inactive)	97% (inactive)	113% (inactive)	87.6% (inactive)	23.2% (inactive)	64.3	87.6
CCN(CC)CCNC(=O)c1ccc(N)cc1	97.5	136% (inactive)	97.5% (inactive)	99.2% (inactive)	88.1% (inactive)	-10.7% (inactive)	98.8	88.1
CCCC(CCC)C(=O)OC1C[C@H]2CC[C@@H](C1)[N+]2(C)C (some centres undefined)	112	95.5% (inactive)	112% (inactive)	108% (inactive)	94% (inactive)	9.01% (inactive)	85	94

Compound	viability [1] [%]	Her2 level [2]	viability [3]	viability [4]	viability [5]	differential viability (reversal) ([6]; H69AR cells + 2 uM doxorubicin)	viability [6, 7] [%]	viability [6, 8] [%]
O=C(O)c1cc(=O)c2c(OCC(O)COc3cccc4oc(C(=O)O)cc(=O)c34)cccc2o1	102	102% (inactive)	102% (inactive)	121% (inactive)	106% (inactive)	14.7% (inactive)	91.5	106
C[C@]12CCC(=O)C=C1CC[C@@H]1[C@@H]2CC[C@@]2(C)[C@H]1CC[C@]2(O)C(=O)CO	99	142% (inactive)	99% (inactive)	97.7% (inactive)	92.8% (inactive)	-6.52% (inactive)	99.4	92.8
Cc1cc(C)nc(NS(=O)(=O)c2ccc(N)cc2)n1	104	110% (inactive)	104% (inactive)	83.1% (inactive)	86.7% (inactive)	7.25% (inactive)	79.4	86.7
Cc1cccc(CN2CCN(C(c3ccccc3)c3ccc(Cl)cc3)CC2)c1 (centres undefined)	83	93.5% (inactive)	83% (inactive)	96.4% (inactive)	96.8% (inactive)	1.06% (inactive)	95.8	96.8
CC1(C)O[C@@H]2C[C@H]3[C@@H]4C[C@H](F)C5=CC(=O)C=C[C@]5(C)[C@@]4(F)[C@@H](O)C[C@]3(C)[C@]2(C(=O)CO)O1	94	110% (inactive)	94% (inactive)	90.5% (inactive)	94.1% (inactive)	1.96% (inactive)	92.2	94.1
Cn1c([N+](=O)[O-])cnc1COC(N)=O	108	105% (inactive)	108% (inactive)	102% (inactive)	102% (inactive)	16.2% (inactive)	85.7	102
CC1Cc2ccccc2N1NC(=O)c1ccc(Cl)c(S(N)(=O)=O)c1 (centres undefined)	93.5	105% (inactive)	93.5% (inactive)	102% (inactive)	91.4% (inactive)	1.41% (inactive)	90	91.4
CS(=O)(=O)Nc1ccc([N+](=O)[O-])cc1Oc1ccccc1	118	103% (inactive)	118% (inactive)	106% (inactive)	108% (inactive)	10.3% (inactive)	97.6	108
COc1ccc(/C=C(/C#N)c2cccnc2)cc1OC	92	97.5% (inactive)	92% (inactive)	96.9% (inactive)	103% (inactive)	6.09% (inactive)	96.7	103
CCOC(=O)[C@H](CCc1ccccc1)N[C@@H](C)C(=O)N1CCC[C@H]1C(=O)O	116	100% (inactive)	116% (inactive)	103% (inactive)	88.6% (inactive)	-8.79% (inactive)	97.4	88.6
CCCCC(=O)O[C@]1(C(=O)CO)CC[C@H]2[C@@H]3CCC4=CC(=O)CC[C@]4(C)[C@H]3[C@@H](O)C[C@@]21C	111	108% (inactive)	111% (inactive)	101% (inactive)	96.3% (inactive)	3.07% (inactive)	93.3	96.3
CC(=O)[C@@]1(O)CC[C@H]2[C@@H]3CCC4=CC(=O)CC[C@]4(C)[C@H]3[C@@H](O)C[C@@]21C	97	104% (inactive)	97% (inactive)	94.8% (inactive)	99.5% (inactive)	0.36% (inactive)	99.2	99.5
CN1CCN(CC(=O)N2c3ccccc3C(=O)Nc3cccnc32)CC1	122	98.5% (inactive)	122% (inactive)	98.8% (inactive)	96.1% (inactive)	6.04% (inactive)	90	96.1
Nc1ccc(S(=O)(=O)Nc2ncccn2)cc1	96.5	100% (inactive)	96.5% (inactive)	91.4% (inactive)	104% (inactive)	5.02% (inactive)	98.7	104
CC(=O)OCC(=O)[C@@]12OC3(CCCC3)O[C@@H]1C[C@H]1[C@@H]3CCC4=CC(=O)C=C[C@]4(C)[C@@]3(F)[C@@H](O)C[C@@]12C	132	91.5% (inactive)	132% (inactive)	86.6% (inactive)	83.1% (inactive)	2.75% (inactive)	80.3	83.1
C[C@@H]1C[C@H]2[C@@H]3C[C@H](F)C4=CC(=O)C=C[C@]4(C)[C@@]3(F)[C@@H](O)C[C@]2(C)[C@@]1(O)C(=O)CO	74	118% (inactive)	74% (inactive)	113% (inactive)	92.7% (inactive)	-3.78% (inactive)	96.5	92.7
